Shown are actives, neighbours in structure and some others; about 1.2% of the full set was active somewhere.
PrP UTR inh – suppresses PrP 5' UTR mRNA reporter expression; cell-based PrP 5' UTR mRNA reporter, plate reader; 340,000 tested, 0.35% active; inhibition, % (test concentration not listed); in the data active = inhibition above about 52%; note: 0 = median of the neutral control wells
TcdB inh – blocks C. difficile toxin B glycohydrolase activity; TcdB glycohydrolase enzymatic assay, plate reader; 350,000 tested, 0.24% active; AID 652162; inhibition, % at 9.99 µM; in the data active = inhibition above about 10%
Sa ugtP lethal – kills S. aureus RN4220 lacking UgtP. growth inhibition, % (test concentration not listed). 330,000 tested, 0.54% active. S. aureus RN4220 ugtP deletion, OD600 growth, 16 h; in the data active = growth inhibition above about 68%;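 note: plate controls were untreated wells for no effect and antibiotic for full effect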
Sa RN4220 lethal – S. aureus RN4220 growth inhibition | 330,000 tested, 0.33% active | OD600, 16 h | inhibition, % (concentration not given with the values) | AID 1259311; in the data active = inhibition above about 85%;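 note: plate controls were untreated cells for no effect and reference antibiotic for full effect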
PfHsp40 yeast – compounds rescuing yeast from Plasmodium falciparum HSP40 toxicity. S. cerevisiae expressing PfHsp40, growth rescue, ATP luminescence. growth rescue, % at 12.5 µM. 340,000 tested, 0.68% active. AID 504582; in the data active = growth rescue above about 28%, passing the limit was not always enough; inconclusive = no clear call, values can overlap the other calls;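 note: yeast W303a lacking pdr1 and pdr3 grown in galactose medium; growth measured after three days at 30 °C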
* hit, by the source's call; u = inconclusive; x = no result given.

SMILES	PrP UTR inh	TcdB inh	Sa ugtP lethal	Sa RN4220 lethal	PfHsp40 yeast
Cc1ccc(S(=O)(=O)N(C)C[C@@H]2Oc3ccc(NC(=O)C4CC4)cc3CC(=O)N([C@H](C)CO)C[C@H]2C)cc1	x	1.1	x	x	x
Cc1noc(C)c1NC(=O)Nc1ccc2c(c1)C(=O)N([C@@H](C)CO)C[C@H](C)[C@H](CN(C)S(=O)(=O)c1ccccc1)OCCCC[C@@H](C)O2	x	-0.6	x	x	x
COc1cccc(C(=O)Nc2ccc3c(c2)C(=O)N(C)[C@H]2CC[C@@H](CC(=O)NCC4CC4)O[C@@H]2CO3)c1	x	0.5	x	x	x
CON=C(C(=O)NC1C(=O)N2C(C(=O)O)=C(CSc3nc(=O)c(=O)[nH]n3C)CSC12)c1csc(N)n1 (stereo not drawn)	-9.2	0.1	x	x	-1.0
O=C(COc1ccccc1)Nc1nccs1	-127.5	0.9	1.3	6.3	56.8*
COc1cc(C=NN=C(N)N)ccc1OCc1ccccc1Cl	x	x	-28.9	-13.3	x
COc1cccc(-n2c(SCc3ccccn3)nc3c(c2=O)SCC3)c1	-13.6	3.6	23.1	18.8	62.5*
CCOc1ccc(Cc2c(O)nc(SC)[nH]c2=O)cc1	x	0.7	x	x	x
NC(N)=N/N=C/c1ccc(OCc2ccc(Cl)cc2)cc1	-120.1	x	x	x	1.6
CCCOc1ccc(CSc2n[nH]c(C)n2)cc1	-49.1	1.4	x	x	4.2
Fc1ccccc1COc1ccc(Br)cc1CNCc1ccncc1	-8.7	x	-6.8	4.8	241.6*
CSc1ccc(/C=N/N2CCN(Cc3ccc(Cl)cc3)CC2)cc1	-10.8	10.9*	x	x	-0.2
Cc1c(C(=O)NCCSCc2cccc(C(F)(F)F)c2)cnn1-c1ccc(F)cc1	-18.1	1.1	3.0	-8.5	100.8*
COC1C=CO[C@@]2(C)Oc3c(C)c(O)c4c(O)c(c(C=NN5CCN(C6CCCC6)CC5)c(O)c4c3C2=O)NC(=O)C(C)=CC=CC(C)C(O)C(C)C(O)C(C)C(OC(C)=O)C1C (stereo partly drawn)	x	x	98.2*	99.0*	x
CCCCCC[n+]1c(-c2ccccc2)csc1Nc1ccccc1	-14.4	1.5	88.4*	-0.2	8.6
Cc1ccc(-c2cnc(-c3ccncc3)o2)cc1	-40.5	x	7.5	9.8	0.5
C[C@H]1CN([C@@H](C)CO)S(=O)(=O)c2ccc(C#Cc3ccc(F)cc3)cc2O[C@H]1CN(C)CC1CC1	x	0.3	x	x	x
CC(NC(=S)NCc1ccc(F)cc1)C12CC3CC(CC(C3)C1)C2 (stereo not drawn)	-25.3	-0.5	-18.8	-13.0	157.1*
O=C(Nc1ccc(Cl)c(Cl)c1)N[C@@H]1CC[C@H](CCn2cc(C3CC3)nn2)O[C@@H]1CO	x	0.1	x	x	x
COC(=O)C(O)(c1ccc(NC(=S)NC(=O)c2ccc(Cl)cc2Cl)cc1)C(F)(F)F (stereo not drawn)	-12.0	0.3	85.9*	5.2	-0.2
CC(=O)c1ccc(N=Nc2ccc(C)cc2)cc1	25.7	-0.2	3.7	-2.1	0.4
CCCc1nc(SCC(=O)N2CCC(Cc3ccccc3)CC2)c2c(=O)n(C)c(=O)n(C)c2n1	-14.4	0.2	-11.4	2.2	184.3*
C[C@H]1c2cccc(O)c2C(O)=C2C(=O)[C@]3(O)C(O)=C(C(N)=O)C(=O)[C@@H](N(C)C)[C@@H]3[C@@H](O)[C@@H]21	-10.0	x	x	x	-0.4
O=C(NN=Cc1ccc([N+](=O)[O-])o1)c1cn(-c2ccccc2)nc1-c1ccc(F)cc1	x	x	98.2*	70.6	x
Cc1ccc(N=Nc2ccc(O)cc2)c(Br)c1	-38.5	2.3	79.5	6.3	200.8*
SMILES	PrP UTR inh	TcdB inh	Sa ugtP lethal	Sa RN4220 lethal	PfHsp40 yeast
Cc1cc(NC(=O)CSc2nc3cc(Cl)ccc3o2)no1	-17.4	1.1	0.5	3.1	-0.6
Cc1onc(-c2ccccc2)c1C(=O)NC(=S)NNC(=O)c1cc(-c2ccc(F)cc2)n[nH]1	-10.7	0.0	-5.1	13.1	234.6*
Cc1ccc(-n2nnnc2SCC(=O)N2CCc3ccccc3C2)cc1	-12.2	x	-9.4	0.9	0.7
c1cnc(SCCOc2cccc3ccccc23)nc1	-79.6	x	8.8	9.5	1.3
CO[C@@H]1CN(C)C(=O)c2ccc(NC(=O)C3CCC3)cc2OC[C@@H](C)NC[C@H]1C	x	0.6	x	x	x
C[C@H](O)C#Cc1cnc2c(c1)C(=O)N([C@H](C)CO)C[C@H](C)[C@H](CN(C)C(=O)c1ccccc1)O2	x	0.0	x	x	x
CC[n+]1c(/C=C/c2c[nH]c3ccccc23)ccc2cc(C)ccc21	-25.0	1.4	97.3*	96.5*	2.6
CC(C)=CCC12Oc3cc(O)ccc3C1(O)Oc1cc3c(c(O)c1C2=O)C=CC(C)(C)O3 (stereo not drawn)	x	x	96.6*	73.4	x

From PubChem BioAssay
